HT1080 IDH1KD tx = toxicity to HT-1080 IDH1 knockdown cells (counter line) | HT-1080 IDH1 knockdown viability, ATP luminescence, 48 h | Potency, µM (series often up to 46.1 µM), for the others: top-dose activity, negative = toxicity, hits mostly cytotoxic | 2% of 360,000 active | AID 686971;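 note: potency is the fitted concentration of half-maximal effect; 0% = DMSO wells and -100% = cell-free medium wells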
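Luminescent ATP read-out (CellTiter-Glo, 10 min at room temperature) after 48 h compound exposure at 37 °C gave viability of IDH1-knockdown HT-1080 cells. Activity was normalised to DMSO and cell-free wells, then fitted as concentration-response curves.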
TDP1 cell noCPT = qHTS for Inhibitors of human tyrosyl-DNA phosphodiesterase 1 (TDP1): qHTS in cells in absence of CPT | AID 686978, 2013 | 15% of 420,000 active | Potency, µM (top dose mostly 46.2 µM), inactives show at the top dose activity change, negative = growth inhibition, actives largely listed as inhibitors | DT40 Tdp1-/- hTDP1 cells, no CPT, ATP luminescence, 48 h; note: potency is the fitted concentration of half-maximal effect; nearly all actives have a fitted effect of over 55% in size
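DT40 Tdp1-/-;hTDP1 cells, no CPT (DMSO vehicle only), 400 cells/well; compounds pin-transferred; ≥48 hr, 37 °C; CellTiter-Glo 30 min RT dark, luminescence read.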
12-LOX inh = inhibitors of human 12S-lipoxygenase ALOX12; Potency, µM (series often up to 108 µM), for inactives: at the top dose activity change, negative = inhibition, most hits filed as inhibitors; P18054; purified 12hLO, xylenol orange hydroperoxide absorbance; 1.1% of 580,000 active; AID 1671190; note: potency is the fitted concentration of half-maximal effect
Target sequence (P18054 whole entry, looked up): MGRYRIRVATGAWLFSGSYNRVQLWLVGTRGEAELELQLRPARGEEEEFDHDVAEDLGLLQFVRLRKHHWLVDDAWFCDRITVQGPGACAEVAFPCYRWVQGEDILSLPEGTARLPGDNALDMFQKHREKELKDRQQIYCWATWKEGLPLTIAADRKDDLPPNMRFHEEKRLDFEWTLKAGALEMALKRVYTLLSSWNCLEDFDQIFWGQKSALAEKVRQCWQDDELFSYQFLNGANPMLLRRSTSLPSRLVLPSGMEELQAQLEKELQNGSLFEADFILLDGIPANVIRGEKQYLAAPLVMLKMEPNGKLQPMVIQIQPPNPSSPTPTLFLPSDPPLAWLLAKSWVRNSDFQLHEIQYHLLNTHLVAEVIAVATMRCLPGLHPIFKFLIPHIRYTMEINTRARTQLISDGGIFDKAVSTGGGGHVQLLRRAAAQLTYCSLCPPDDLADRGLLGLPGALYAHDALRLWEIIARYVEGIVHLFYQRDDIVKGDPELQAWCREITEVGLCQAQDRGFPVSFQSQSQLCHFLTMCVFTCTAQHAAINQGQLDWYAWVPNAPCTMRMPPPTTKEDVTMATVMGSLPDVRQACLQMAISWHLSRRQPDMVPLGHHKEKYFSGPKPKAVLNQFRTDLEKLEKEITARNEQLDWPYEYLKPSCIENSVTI
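Purified human 12hLO at 150 nM in 25 mM Hepes, 0.01% Triton X-100, pH 7.0, preincubated 15 min at room temperature with compound. Reaction started with 40 uM arachidonic acid, 30 min at room temperature. Hydroperoxide measured by Fe-xylenol orange, 573/405 nm absorbance ratio.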
TDP1 cell CPT = DT40-hTDP1 cell growth loss with CPT | chicken DT40 Tdp1-/-;hTDP1 cells + 20 nM CPT, ATP luminescence, 48 h | 12% of 420,000 active | Potency, µM (top dose mostly 46.2 µM), without a hit: at the highest dose activity change, negative = growth inhibition, hits mostly inhibitors; note: potency is the fitted concentration of half-maximal effect; nearly all actives have a fitted effect of over 55% in size
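Cell growth measured by CellTiter-Glo luminescence after a minimum 48 h, 37 C compound exposure with 20 nM CPT in Tdp1-knockout DT40 cells stably expressing hTDP1, seeded 400/well; qHTS titration format.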
IL-1B inflam inh = inhibitors of inflammasome signaling (IL-1 beta secretion); activity change, % at 57.5 µM; THP-1 LPS/ATP IL-1B secretion, AlphaLISA, 16 h; hits give low values; 4.7% of 360,000 active; in the data active = activity change below about -50%; inconclusive = mostly about -30% to -49%
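THP-1 cells pretreated 1 hr with compounds (up to 57.5 uM final), then stimulated with LPS (250 ng/mL final) plus ATP (1.25 mM final); secreted IL-1B measured by AlphaLISA after 16 hr, decreased signal indicating inhibition.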
HT1080-NT tox = kills 2HG-producing HT-1080-NT fibrosarcoma cells; HT-1080-NT fibrosarcoma viability, CellTiter-Glo ATP luminescence, 48 h; Potency, µM (top dose mostly 46.1 µM), without a hit: top-dose activity, negative = less viability, most hits filed as cytotoxic; 1.6% of 360,000 active;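 note: NT is the 2HG producing partner of a matched IDH1 knockdown line; potency is the fitted concentration of half-maximal effect; 0% = DMSO-treated cells and -100% = media-only wells without cells; nearly all actives have a fitted effect of over 55% in size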
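Compounds were tested in concentration-response format on HT-1080-NT cells for 48 hours at 37 degrees C. Cell viability came from CellTiter-Glo luminescence; curves were classified by r2, response magnitude and activity.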
* = called active by the depositor; [ ] = dose if it differs, or a comment. This excerpt belongs to a sample that is enriched for hits. Unless noted, calls come from the whole dose curve; as a rule, active = well fitted curve in the direction sought with a large enough effect; inconclusive = small, poorly fitted or top-dose-only effect, or another doubt; inactive = no such curve, though single readings can be large; an effect the other way counts as inactive or inconclusive. Unless noted, % is set by controls: 0 for no effect and ±100 for the full control effect.

Results for CC(=O)N1N=C(c2ccc(C)cc2)OC1c1ccc(Br)cc1 (stereo unspecified) ?
HT1080 IDH1KD tx: -10%; TDP1 cell noCPT: -29%; 12-LOX inh: inconclusive; TDP1 cell CPT: 5%; IL-1B inflam inh: -69*; HT1080-NT tox: -12%

Results for COCCNc1nc(SC)nc2sc3c(c12)CCN(C)C3 ?
HT1080 IDH1KD tx: -14%; TDP1 cell noCPT: -3%; 12-LOX inh: 59%; TDP1 cell CPT: -11%; IL-1B inflam inh: 0; HT1080-NT tox: -10%

How did CCN(CC)CCSc1nc(O)c(-c2ccccc2)c(=O)n1-c1ccccc1 do in these assays?
HT1080 IDH1KD tx: -1%; TDP1 cell noCPT: 2%; 12-LOX inh: 0%; TDP1 cell CPT: 7%; IL-1B inflam inh: -4; HT1080-NT tox: 11%

Results for O=C1NC(=S)SC1=Cc1ccc(Cl)cc1 ?
HT1080 IDH1KD tx: inconclusive; TDP1 cell noCPT: 21µM*; 12-LOX inh: 22µM*; TDP1 cell CPT: inconclusive; IL-1B inflam inh: -26; HT1080-NT tox: -24%

Results for Cc1cc(=O)n(CC(=O)Nc2ccccc2F)c(-c2ccccc2)n1 ?
12-LOX inh: 5%

What do the screens show for `COc1ccc(-c2cc(NC=O)c3ncc(-c4cccc(C(=O)NCCN(C)C)c4)n3c2)cn1`?
HT1080 IDH1KD tx: -18%; TDP1 cell noCPT: inconclusive; 12-LOX inh: -5%; TDP1 cell CPT: inconclusive; IL-1B inflam inh: -26; HT1080-NT tox: -26%

Results for CCOC(=O)c1sc(=S)n(-c2ccccc2)c1SC ?
HT1080 IDH1KD tx: 1%; TDP1 cell noCPT: -23%; 12-LOX inh: -4%; TDP1 cell CPT: -18%; IL-1B inflam inh: -11; HT1080-NT tox: 2%

How did COc1cc(C(=S)N2CCC(Cc3ccccc3)CC2)ccc1OCC(N)=O do in these assays?
HT1080 IDH1KD tx: -17%; TDP1 cell noCPT: inconclusive; 12-LOX inh: -6%; TDP1 cell CPT: -14%; IL-1B inflam inh: 60; HT1080-NT tox: -17%

Results for O=C(CSc1nnc(COc2ccc(Br)cc2)o1)N1CCOCC1 ?
HT1080 IDH1KD tx: -14%; TDP1 cell noCPT: 18µM*; 12-LOX inh: -9%; TDP1 cell CPT: -33%; IL-1B inflam inh: 42; HT1080-NT tox: 21%

What do the screens show for `COc1cc2c(cc1OC)CN(C(=O)c1ccc(N3CCCC3)c([N+](=O)[O-])c1)CC2`?
HT1080 IDH1KD tx: 1%; TDP1 cell noCPT: 23µM*; 12-LOX inh: inconclusive; TDP1 cell CPT: 21µM*; IL-1B inflam inh: -56*; HT1080-NT tox: -1%

Results for COCCNC(=O)[C@H]1C[C@H](Oc2ccccc2)CN1C(=O)NCc1ccccc1 ?
12-LOX inh: 5%

What do the screens show for `CCOC(=O)c1c(SCCN2CCCC2)n(-c2ccccc2)c(=S)n(-c2ccccc2)c1=O`?
HT1080 IDH1KD tx: 7.3µM*; TDP1 cell noCPT: 5.2µM*; 12-LOX inh: -13%; TDP1 cell CPT: 4.6µM*; IL-1B inflam inh: -111*; HT1080-NT tox: inconclusive

How did Cc1cccc(N(Cc2cc3ccccc3[nH]c2=O)C(=O)c2ccco2)c1C do in these assays?
HT1080 IDH1KD tx: 8%; TDP1 cell noCPT: -84%; 12-LOX inh: 11%; TDP1 cell CPT: 26µM*; IL-1B inflam inh: -6; HT1080-NT tox: 16%

How did CCN(CC)S(=O)(=O)c1cccc(-c2cn3cc(C)ccc3n2)c1 do in these assays?
HT1080 IDH1KD tx: -29%; TDP1 cell noCPT: 18µM*; 12-LOX inh: 11%; TDP1 cell CPT: 21µM*; IL-1B inflam inh: -22; HT1080-NT tox: -16%

What do the screens show for `CCCCSc1nc2sc3c(c2c(=O)n1-c1ccc(OC)cc1)CCN(C)C3`?
HT1080 IDH1KD tx: -26%; TDP1 cell noCPT: inconclusive; 12-LOX inh: inconclusive; TDP1 cell CPT: inconclusive; IL-1B inflam inh: -8; HT1080-NT tox: -29%

How did O=C1C2C3C=CC(C3)C2C(=O)N1c1cccnc1 (stereo unspecified) do in these assays?
HT1080 IDH1KD tx: 0%; TDP1 cell noCPT: 1%; 12-LOX inh: 6%[57.4 µM]; TDP1 cell CPT: -8%; IL-1B inflam inh: 15; HT1080-NT tox: 13%

How did CC1=C(C(=O)N(C)C)CC(CC(=O)NCC2CCCCC2)C(=O)N1Cc1ccccc1 (stereo unspecified) do in these assays?
HT1080 IDH1KD tx: 2%; TDP1 cell noCPT: -14%; 12-LOX inh: inconclusive; TDP1 cell CPT: -13%; IL-1B inflam inh: 1; HT1080-NT tox: -3%

Results for Cc1c(NC(=O)c2ccco2)cccc1-c1nc2cccnc2s1 ?
HT1080 IDH1KD tx: -2%; TDP1 cell noCPT: inconclusive; 12-LOX inh: -5%; TDP1 cell CPT: 21µM*; IL-1B inflam inh: 58; HT1080-NT tox: -13%

What do the screens show for `CCc1nnc(NC(=O)c2nc(Cl)ccc2Cl)s1`?
HT1080 IDH1KD tx: 28%; TDP1 cell noCPT: 3%; 12-LOX inh: 461%; TDP1 cell CPT: -4%; IL-1B inflam inh: -1; HT1080-NT tox: 29%

How did CCc1ccc(-c2nc(CN3CCC(C(=O)N4CCN(c5ccccc5)CC4)CC3)c(C)o2)cc1 do in these assays?
HT1080 IDH1KD tx: -16%; TDP1 cell noCPT: 16µM*; 12-LOX inh: inconclusive; TDP1 cell CPT: inconclusive; IL-1B inflam inh: inconclusive; HT1080-NT tox: -13%

Results for O=[N+]([O-])c1nn(-c2ccc3c(c2)OCCO3)n(O)c1=NC1CCCCC1 ?
HT1080 IDH1KD tx: -18%; TDP1 cell noCPT: inconclusive; 12-LOX inh: 4%; TDP1 cell CPT: 21µM*; IL-1B inflam inh: -25; HT1080-NT tox: -15%

How did Cc1ccc2cccc(S(=O)(=O)N3CCCc4ccccc43)c2n1 do in these assays?
HT1080 IDH1KD tx: -17%; TDP1 cell noCPT: inconclusive; 12-LOX inh: -1%; TDP1 cell CPT: inconclusive; IL-1B inflam inh: 6; HT1080-NT tox: -24%

Results for CCOC(=O)N1CCN(C(=O)C2CCCN(c3ncnc4c3nc3n4CCCCC3)C2)CC1 (stereo unspecified) ?
HT1080 IDH1KD tx: -3%; TDP1 cell noCPT: inconclusive; 12-LOX inh: 5%; TDP1 cell CPT: inconclusive; IL-1B inflam inh: 10; HT1080-NT tox: 5%

What do the screens show for `O=C1Nc2ccc(-c3ccccc3F)cc2C(=O)N2CCN(C(=O)c3cccnc3)C[C@H]12`?
12-LOX inh: 26%[176 µM]

What do the screens show for `COc1ccc(NC(=O)c2ccco2)cc1NC(=O)c1ccccc1F`?
HT1080 IDH1KD tx: -3%; TDP1 cell noCPT: -15%; 12-LOX inh: -21%; TDP1 cell CPT: -7%; IL-1B inflam inh: -2; HT1080-NT tox: 0%

How did CN(CC(=O)Nc1ccc(Cl)c(C(F)(F)F)c1)C(=O)c1cccc2cccnc12 do in these assays?
HT1080 IDH1KD tx: -4%; TDP1 cell noCPT: 23µM*; 12-LOX inh: 31%; TDP1 cell CPT: inconclusive; IL-1B inflam inh: -26; HT1080-NT tox: 0%

What do the screens show for `COc1cccc(CN2CCN(C(=O)c3cc(-c4ccccn4)nc4ccc(Cl)cc34)CC2)c1`?
HT1080 IDH1KD tx: -1%; TDP1 cell noCPT: 18µM*; 12-LOX inh: 0%; TDP1 cell CPT: inconclusive; IL-1B inflam inh: 54; HT1080-NT tox: -19%

Bioassay records: PubChem, National Center for Advancing Translational Sciences (NCATS)
